An excerpt weighted towards active compounds, which were near 0.37% of everything screened.
Rac1 act GTP bind = human Rac1 activated mutant GTP binding change; percent activity (GTP binding), % at 10 µM; GST-Rac1 activated beads, fluorescent GTP binding, flow cytometry; actives lie on both sides; 100% means binding = to untreated wells; P63000; hit rate 0.11% among 190,000;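 active = GTP binding at least 20 percentage points away from the 100% baseline, in either direction, so actives lie on both sides; inconclusive = Compound likely fluorescent itself, or too few beads counted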
Rac1 wt GTP bind = alters GTP binding to wildtype human Rac1. P63000. GST-Rac1 beads, fluorescent GTP binding, flow cytometry; actives lie on both sides; 0 = cold GTP competed, 100 = untreated. GTP binding activity (% of control), % at 10 µM. hit rate 0.27% among 190,000. AID 757;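 active = GTP binding activity at least 20 points away from the 100% control level, either lower or higher; inconclusive = compound flagged as likely green fluorescent, judged across all proteins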
HRas wt GTP bind = human HRas wildtype GTP binding, change in either direction; GTP binding activity, % at 10 µM; P01112; GST-Ras wt beads, Bodipy-FL-GTP binding, flow cytometry; actives lie on both sides; hit rate 0.14% among 190,000; AID 759;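 active = GTP binding activity at least 20% away from the 100% baseline, either lowered as inhibitor or raised as activator; inconclusive = flagged as likely green fluorescent, judged across all proteins in the well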;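 note: 0% = unlabeled GTP competition control and 100% = no-compound control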
Target sequence (P01112 whole entry, looked up): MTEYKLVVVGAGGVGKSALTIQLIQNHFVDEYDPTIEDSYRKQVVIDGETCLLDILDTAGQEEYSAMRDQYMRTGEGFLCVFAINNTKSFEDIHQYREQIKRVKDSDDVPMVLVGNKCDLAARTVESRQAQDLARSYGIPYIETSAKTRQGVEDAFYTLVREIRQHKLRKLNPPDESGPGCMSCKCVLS
Rab7 wt GTP bind = modulators of GTP binding to dog Rab7 wildtype GTPase | GST-Rab7 beads, fluorescent GTP binding, flow cytometry; actives lie on both sides; untreated = 100%, excess cold GTP = 0% | GTP binding activity (percent of control), % at 10 µM | hit rate 0.055% among 190,000;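 active = fluorescent GTP binding to Rab7 beads changed by at least 20 points from the 100% baseline, either direction, mostly lower; inconclusive = compound itself probably fluorescent, or too few beads counted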;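 note: median green fluorescence of bound Bodipy-FL-GTP per Rab7 bead population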
Cdc42 wt = human Cdc42 wildtype GTP binding change, either direction; GST-Cdc42 beads, Bodipy-GTP binding, flow cytometry; actives lie on both sides; percent activity (GTP binding), % at 10 µM; hit rate 0.2% among 190,000; AID 761;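 active = percent activity GTP binding at least 20 points away from the 100% baseline, either down as inhibitor or up as activator; inconclusive = compound flagged as likely green fluorescent from well-wide comparison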;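 note: median bead fluorescence of bound Bodipy-FL-GTP at 100 nM; 0% = excess unlabeled GTP control and 100% = no compound control; below 100% means less GTP binding so inhibitor and above means activator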
Target sequence (P60953 whole entry, looked up): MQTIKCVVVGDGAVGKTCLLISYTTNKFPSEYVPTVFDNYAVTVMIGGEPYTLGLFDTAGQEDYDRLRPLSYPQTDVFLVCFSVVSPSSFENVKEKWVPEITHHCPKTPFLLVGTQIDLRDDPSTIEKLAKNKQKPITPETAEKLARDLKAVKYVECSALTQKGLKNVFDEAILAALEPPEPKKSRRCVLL
Rab2 wt GTP = changes GTP binding to wildtype dog Rab2A, up or down; P61105; GST-Rab2 wt beads, Bodipy-GTP binding, flow cytometry; GTP binding activity, % at 10 µM; hit rate 0.19% among 190,000; AID 760;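 active = GTP binding activity at least 20 points away from 100%, either lowered or raised; inconclusive = signal likely due to the compound's own green fluorescence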;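 note: 0% = beads with excess unlabeled GTP and 100% = no-compound control corrected for plate trend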
Starred values were filed as active, the others as inactive; ? = inconclusive; [ ] = remark or other dose.

SMILES	Rac1 act GTP bind	Rac1 wt GTP bind	HRas wt GTP bind	Rab7 wt GTP bind	Cdc42 wt	Rab2 wt GTP
CCOC(=O)c1c(NC(=O)C(=O)N/N=C/c2ccccc2O)sc2c1CCCCC2	99.0	98.0	96.0	102.0	93.0	96.0
COc1cc([N+](=O)[O-])ccc1N=Nc1c(N)[nH]n(-c2ccccc2)c1=O	83.0	81.0	85.0	87.0	78.0*	80.0
COC(=O)c1ccc(/C=N/Nc2nc(-c3ccc(Cl)cc3Cl)cs2)cc1	119.0	130.0*[activator]	121.0*[activator]	124.0*[activator]	127.0*[activator]	123.0*[activator]
N#CCc1c(C#N)c(N)nc(N2CCN(C=O)CC2)c1C#N	86.0	73.0*	79.0*	89.0	78.0*	77.0*
CCC(SC1=N/C(=C/c2ccccc2)C(=O)N1c1ccccc1)C(=O)Nc1cc(C)on1 (stereo unspecified)	101.0	102.0	99.0	101.0	102.0	102.0
COc1ccc(OC)c(S(=O)(=O)Nc2ccc(O)c(Sc3ncn[nH]3)c2)c1	36.0*	31.0*	39.0*	21.0*	36.0*	35.0*
COC(=O)c1ccc2nc(Nc3nc4c(F)cc(F)cc4s3)sc2c1	80.0	81.0	85.0	85.0	82.0	79.0*
Cn1c(SCc2nnc(-c3ccccc3)o2)nc2ccccc21	100.0	102.0	100.0	106.0	101.0	103.0
COc1ccc2c3c(cccc13)C(=O)N(O)C2=O	90.0	79.0*	84.0	89.0	91.0	82.0
COc1ccc(CNC(=O)C2CCCN(c3nccc(C)n3)C2)cc1 (stereo unspecified)	102.0	106.0	102.0	98.0	103.0	98.0
CCOc1ccc(NC(=O)c2cc3c(=O)n(C)c4ccccc4c3n2C)cc1	99.0	109.0	102.0	100.0	102.0	101.0
COc1cccc2c(SCC(=O)N/N=C/c3ccc(O)c(O)c3)cc(C)nc12	84.0	65.0*	79.0*	89.0	71.0*	75.0*
COc1cc(/C=N/NC(=O)CCN2CCN(Cc3ccccc3)CC2)cc(OC)c1OC	101.0	100.0	100.0	97.0	99.0	101.0
Cc1cc(C(=O)NC(CC(C)C)C(=O)O)cc(C)c1[N+](=O)[O-] (stereo unspecified)	100.0	101.0	100.0	100.0	96.0	95.0
COc1cccc2c(SCC(=O)N/N=C/c3ccc(O)cc3O)cc(C)nc12	83.0	66.0*	72.0*	85.0	66.0*	66.0*
Nc1nc(SCC(=O)NC2CCCCCC2)[nH]c(=O)c1-c1ccccc1	100.0	105.0	103.0	102.0	107.0	104.0
Cc1ccc(NC(=O)c2ccc3c(c2)C(=O)N(Cc2cccnc2)C3=O)c(C)c1	98.0	98.0	99.0	108.0	100.0	100.0
O=C(/C=C/c1ccccc1)NC(NC(=S)Nc1cccc(O)c1)C(Cl)(Cl)Cl (stereo unspecified)	96.0	100.0	98.0	98.0	101.0	95.0
CC(C)(C)CC(=O)NC(=S)NCc1ccco1	100.0	125.0*[activator]	103.0	108.0	103.0	103.0
Cn1c(=O)c2cc(S(=O)(=O)NCCC(=O)NCc3ccccc3Cl)ccc2n(C)c1=O	85.0	89.0	68.0*	91.0	68.0*	64.0*
CN1C(=O)/C(=C2\SC(=S)N(CC3CCCO3)C2=O)c2ccccc21 (stereo unspecified)	101.0	104.0	102.0	102.0	104.0	102.0
Cc1ccc(NS(=O)(=O)c2cc(NC(=O)c3ccc4c(c3)NC(=O)CS4)ccc2Cl)c(C)c1	102.0	110.0	116.0	113.0	113.0	129.0*[activator]
COc1ccc(N(C(=O)CNC(=O)c2cccs2)C(C(=O)NCC2CCCO2)c2ccccc2)cc1OC (stereo unspecified)	102.0	100.0	98.0	98.0	97.0	102.0
CCOC(=O)C1(CCc2ccccc2)CCN(Cc2cccc3nccnc23)CC1	96.0	97.0	96.0	101.0	95.0	97.0
CC(C)Oc1cccc(C(=O)C2CCCN(Cc3cccn3-c3ccccn3)C2)c1 (stereo unspecified)	98.0	99.0	99.0	106.0	99.0	100.0
SMILES	Rac1 act GTP bind	Rac1 wt GTP bind	HRas wt GTP bind	Rab7 wt GTP bind	Cdc42 wt	Rab2 wt GTP
CCn1c2ccccc2c2nc3ccccc3nc21	98.0	101.0	101.0	102.0	98.0	100.0
Nc1c([N+](=O)[O-])cc(-c2cnc[nH]2)cc1[N+](=O)[O-]	88.0	84.0	78.0*	94.0	77.0*	77.0*
NC(=O)NOCc1ncc(C(F)(F)F)cc1Cl	104.0	120.0*[activator]	111.0	105.0	117.0	113.0
Cc1cc(=O)[nH]c2ccccc12	101.0	107.0	107.0	107.0	108.0	105.0
O=C(O)C1CSC(c2coc3ccccc3c2=O)N1 (stereo unspecified)	97.0	97.0	97.0	101.0	96.0	92.0
Cc1cc(C)c2c(n1)sc1c(O)cc(=O)[nH]c12	102.0	107.0	100.0	100.0	104.0	103.0
Cc1ccccc1-c1nnc(NC(=O)c2ccc(N3C(=O)CCC3=O)cc2)s1	104.0	130.0*[activator]	106.0	104.0	109.0	106.0
O=C1c2ccccc2C(=O)N1CCCCN(C(=O)c1cc2ccccc2oc1=O)c1ccc(Cl)cc1	53.0*	50.0*	51.0*	29.0*	43.0*	46.0*
O=c1nc2c(O)cccn2c2c1c(=O)[nH]c1ccccc12	77.0*	61.0*	59.0*	81.0	70.0*	62.0*
Cc1c(NC(=O)CCN2C(=O)c3ccccc3C2=O)c(=O)n(-c2ccccc2)n1C	84.0	78.0*	86.0	95.0	81.0	88.0
O=C(N/N=C/c1ccc([N+](=O)[O-])o1)c1cn(-c2ccccc2)nc1-c1ccccc1	92.0	82.0	85.0	96.0	89.0	83.0
O=c1[nH]c2sc3c(c2c2nncn12)CCCC3	88.0	76.0*	78.0*	85.0	79.0*	77.0*
COc1ccc(S(=O)(=O)n2oc(=O)cc2-c2ccccc2)cc1	90.0	94.0	83.0	89.0	79.0*	79.0*
COc1cc(NS(=O)(=O)c2ccc(Nc3nc(-c4ccccc4)cs3)cc2)nc(OC)n1	82.0	73.0*	79.0*	80.0	71.0*	77.0*
COc1cccc(N2CCN(C(=O)CCCCCNc3nc(=S)[nH]c4ccccc34)CC2)c1	89.0	74.0*	83.0	98.0	79.0*	83.0
Cc1ccc(-c2nnc3c4ccccc4c(C)nn23)cc1NC(=O)CN1CCOCC1	97.0	97.0	96.0	95.0	96.0	94.0
NC1=NC(=O)/C(=C\c2ccc(O)c([N+](=O)[O-])c2)S1	80.0	78.0*	66.0*	85.0	61.0*	63.0*
O=C(O)C1C2C=CC(C2)C1C(=O)N1CCOCC1 (stereo unspecified)	37.0*	33.0*	43.0*	22.0*	39.0*	36.0*
CCC(Sc1nc(-c2ccccc2)cc(=O)[nH]1)C(=O)O (stereo unspecified)	94.0	96.0	94.0	96.0	94.0	93.0
Cc1ccc(-c2cn3cccc(C)c3n2)cc1	107.0	108.0	112.0	120.0*[activator]	109.0	118.0
